The labels stand for the following.
B1: chr1:13148904:13149928:-|three_prime_utr|ENSG00000280267|control|control|control (ssRNA)
RNA: GGGAGUUCUACAGUCCGACGAUCCCUGGACCUGAGUGGCAUCAGACUGACCAAUUACAGUCUUGUGCCUCUCCAAAUUCUCCUAGAAAAAGUUGCAGCCACCCUUGAGUACCUGGAUUUAGAUGACUGUGGCAUCAUAGACUCCAACAGAGGAUUGAGCAUCA
B2: chr14:63372511:63372612:-|3pUTR|ENSG00000154001|unk|total|mutant (ssRNA)
RNA: GGGAGUUCUACAGUCCGACGAUCUGGGGAUGAGGGUGGGAUGGGAAAGGGAUGUAUGGAUGUUAUUGGCAUUUUUAAGUGUUCCGAGUUUUUUGGGGUUUGGGGUGGUUUUUUUUCCUUGUUUUCCUUUUUUCCUUUUAAUUGCAACAGAGGAUUGAGCAUCA
B3: chr5:74627411:74627511:-|3pUTR|ENSG00000171617|msi1_unk|total|mutant (ssRNA)
RNA: GGGAGUUCUACAGUCCGACGAUCUUUGUAAAACUGUUAUUUUUUUUUUUUUCACAAUGUGAAACUGAAGGUCAAUAAAUUAUCCGAGAUUUUCUCUUCAUUAUGUGUGUGGGUCUUCAUUUGAAUAAGACACAAUUUGAGGCACAACAGAGGAUUGAGCAUCA
B4: chr10:68442948:68443070:-|CDS|ENSG00000138346|unk|total|mutant (ssRNA)
RNA: GGGAGUUCUACAGUCCGACGAUCCCCAAUUGUGAUGCUGCCCAAAACCGAAGAAGAAACCCAGCAUCUGAAGCAAACACACUCCGAAUAUUUCAGCCUUUGGUGUCUAAUGUUAACCCUGGAGUCACAAUCGAAGGAUAAUAACAACAGAGGAUUGAGCAUCA
B5: ENSG00000127995:stop:overlap|stop_codon|ENSG00000127995|stop_codon|NA|stop_codon (ssRNA)
RNA: GGGAGUUCUACAGUCCGACGAUCUAGCUGCAUUUUUUUGUGGACUCCUCAUCUUAUCAUCCAUUCAAGAUAAAUCAAAACAUUAGGUUCCAAAAAUUCUAAAAAACCUAAACUCUUCAGGCUACCUUUGUGUGUCUCUAGAAGCAACAGAGGAUUGAGCAUCA
B6: chr12:13219749:13219850:+|3pUTR|ENSG00000134531|unk|total|mutant (ssRNA)
RNA: GGGAGUUCUACAGUCCGACGAUCACAACAGUGGAUGGGGAGGAAGAACAGACUUUUGAGCUCUUCCCAAUACCGGAAUGUGUCCGUUCUAAAAAUUUUCUUAAGUUGUUUGCUUGGAACUCAGAGUAUAUUUUUCCAUACGAACAACAGAGGAUUGAGCAUCA
B7: chr10:128098466:128098636:-|3pUTR|ENSG00000148773|msi1|total|mutant (ssRNA)
RNA: GGGAGUUCUACAGUCCGACGAUCUCCUUUCCUUUCUGAAAAUAAAGUUUUGUGCUUUGGAGAAUGACUCGUGAGCACAUCUUCCGGGACCAAGAGUGACUUUCUGUAAGGAGUGACUCGUGGCUUGCCUUGGUCUCUUGGGAACAACAGAGGAUUGAGCAUCA
B8: chr7:137014887:137014989:+|CDS|ENSG00000181072|unk|total|mutant (ssRNA)
RNA: GGGAGUUCUACAGUCCGACGAUCGCUACUUGGCUACUGAUCCGAGAACGCAAAAUGAAUAACUCAACAAACUCCUCUAACAACCGCCUGGCUCUUACAAGUCCUUAUAAGACAUUUGAAGUGGUGUUUAUUGUCCUGGUGGCUCAACAGAGGAUUGAGCAUCA
B9: chr17:8173470:8173636:-|3pUTR|ENSG00000179029|msi1|total|mutant (ssRNA)
RNA: GGGAGUUCUACAGUCCGACGAUCUGUUUGUCUGUAUCGUCAGGUGGGAUAAUCCUUACCUGUUCCUCCUCCGGAGGGCAGAUCCGAACAUGAUGAUUGGAGAUGCAUGAAACGUGAUUAACGUCUCUGCGUAAUCAGGACUUGCAACAGAGGAUUGAGCAUCA
B10: ENSG00000124766:be:win_3601|3pUTR|ENSG00000124766|bound_else_gene|NA|bound_elsewhere_windowed (ssRNA)
RNA: GGGAGUUCUACAGUCCGACGAUCUGUACUGCGUUUUUCAUUCUUGUAUUUGACUAUUUAAUCCUUUCUACUUGUCGCUAAAUAUAAUUGUUUUAGUCUUAUGGCAUGAUGAUAGCAUAUGUGUUCAGGUUUAUAGCUGUUGUGCAACAGAGGAUUGAGCAUCA
B11: ENSG00000198589:be:win_7751|CDS|ENSG00000198589|bound_else_gene|NA|bound_elsewhere_windowed (ssRNA)
RNA: GGGAGUUCUACAGUCCGACGAUCAAGUGCAUUCCCAGUGCUUUGUCAUCACUUCAGACAACCGCUAUAUUCUCGUCUGUGGCUUCUGGGAUAAAAGUUUCAGAGUCUAUUCUACAGACACAGGAAGAUUGAUCCAAGUGGUGUCAACAGAGGAUUGAGCAUCA
B12: ENSG00000198589:be:win_2051|CDS|ENSG00000198589|bound_else_gene|NA|bound_elsewhere_windowed (ssRNA)
RNA: GGGAGUUCUACAGUCCGACGAUCUACUGACUAUGCAUGAGGAUGACAAUCUAAUGGAUGUCCUACAGCUGCUUGUUGCAUUAAUGUCAGAACACCCUAACUCUAUGAUUCCUGCUUUUGACCAAAGGAAUGGGUUACGUGUUACAACAGAGGAUUGAGCAUCA
B13: chr17:42842016:42842117:+|3pUTR|ENSG00000131467|msi1|FALSE|unique (ssRNA)
RNA: GGGAGUUCUACAGUCCGACGAUCUUACUGUUUCUUUCCUCUGUGGGGCAUUGGAUCCUCCCACAGUUGCCCUGGUGAUGACUUAGGGCUUCCCAUCUGUGUACAUCCCACUUUGAAUCUUGAUCGUGACAAGAAAUACCUUAGCAACAGAGGAUUGAGCAUCA
B14: chr6:132296306:132296407:-|3pUTR|ENSG00000079931|msi1|FALSE|unique (ssRNA)
RNA: GGGAGUUCUACAGUCCGACGAUCAUGGGAAACAUAGAAAUGGUAUGUAUUAAUAACUGAUCAUAGGCUGAGGAGAAAAAAUGUAGCUGGCUGCAAACCCAGUGCUGUGAGGUGACUUAUAUGAGGUUCCAGAUCAAAGACAGGCAACAGAGGAUUGAGCAUCA
B15: chr2:69942770:69942871:+|3pUTR|ENSG00000059728|unk|total|mutant (ssRNA)
RNA: GGGAGUUCUACAGUCCGACGAUCUGUUUCCAGAUGUUUCUUUAUGUAAAUAUGACGCCAAUGUAAAUCCUGUGUCAAGAUCACCGAGAAUGGUGCUUUUUACUACAGUCCGCACAUGCAUUUUCCGAAACUACUACAUGUUUUCAACAGAGGAUUGAGCAUCA
B16: ENSG00000107863:be:win_51|CDS|ENSG00000107863|bound_else_gene|NA|bound_elsewhere_windowed (ssRNA)
RNA: GGGAGUUCUACAGUCCGACGAUCCAAGGCCUGCGAGGUCUCAAAAAAUAAAGAUGGAAAAGAACAAAGUGAAACUGUAUCACUGUCUGAAGAUGAAACAUUCUCCUGGCCAGGUCCCAAAACAGUUACGUUGAAAAGAACAUCCAACAGAGGAUUGAGCAUCA

Whole data set: some 5,800 sequences, median “enrichment r” near 0.68, cut for the highest 2% near 11. These entries were drawn from the full list.

This passage reports binding signal results from article PMC12136788.

The assay deals with T1, UNK ZnF1-6 (called full-length) (human, UniProt Q9C0B0 30-357).
T1 sequence: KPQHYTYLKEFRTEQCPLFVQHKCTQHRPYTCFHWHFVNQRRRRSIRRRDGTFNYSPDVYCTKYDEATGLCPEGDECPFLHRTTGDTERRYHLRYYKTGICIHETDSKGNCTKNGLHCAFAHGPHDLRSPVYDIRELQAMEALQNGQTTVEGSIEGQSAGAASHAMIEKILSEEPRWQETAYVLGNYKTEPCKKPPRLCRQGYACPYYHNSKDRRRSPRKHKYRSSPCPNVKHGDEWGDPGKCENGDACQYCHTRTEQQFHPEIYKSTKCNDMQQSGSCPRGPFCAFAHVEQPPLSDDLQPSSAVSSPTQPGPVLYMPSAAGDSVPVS
Briefly: nsRBNS (natural sequence RNA bind-n-seq); RBNS binding buffer (assumed for nsRBNS): 25 mM Tris pH 7.5, 150 mM KCl, 3 mM MgCl2, 0.01% Triton X-100, 500 ug/ml BSA, 20 U/ml SUPERase-In, 4 C; UNK is unkempt and MSI1 is Musashi-1; names of the RNAs are library labels; protein concentration not given here; high values mean tight binding.
Consider B1, for which the binding signal came out at 0.577 enrichment R.
To B2 belongs 1.7 enrichment R.
To B3 belongs 0.75 enrichment R; to B4, 0.471 enrichment R.
B5 gave a binding signal of 0.828 enrichment R.
To B6 belongs 0.58 enrichment R; to B7, 0.483 enrichment R; to B8, 0.461 enrichment R.
To B9 belongs 0.686 enrichment R; to B10, 0.795 enrichment R; to B11, 0.285 enrichment R.
In the case of B12, the binding signal came out at 0.35 enrichment R.
Molecule B13 had a binding signal of 0.557 enrichment R.
Molecule B14 returned a binding signal of 0.863 enrichment R.
As to B15, the binding signal was found to be 0.355 enrichment R.
For B16 the value was 0.505 enrichment R.
